# Screening results (PubChem)
# Rows were chosen to be rich in hits. Some 10% of all compounds tested hit in one or more screens of this group.
# VP16 counter – counter-screen for ROR gamma inhibitors: Gal4-VP16 reporter. Drosophila S2 Gal4-VP16 UAS-luciferase, luminescence, 20 h. Potency, µM (series often up to 53.6 µM), for inactives: top-dose activity, negative = inhibition, most hits filed as inhibitors. 3.5% of 310,000 active;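 further: Gal4-VP16 expression switched on by copper sulfate through the metallothionein promoter; on the % scale 0 is the no-effect control and ±100 the full control effect; nearly all actives have a fitted effect of over 50% in size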
# SW480 rerep – induces DNA re-replication in SW480 colon adenocarcinoma cells; SW480 DNA re-replication, Hoechst DNA content imaging, 48 h; Potency, µM (series often up to 46.1 µM), for the others: at the top dose re-replication activation, hits mostly activators; 1.8% of 340,000 active; AID 624297; further: % of control where 0% means no effect; nearly all actives have a fitted effect of over 55% in size
#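 Cells (250 per well) received 23 nL compound or DMSO by pin tool and were kept 48 hr at 37 C, 5% CO2. Nuclei were then stained with Hoechst for 40 min and scanned for DNA content.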
# MCF10A rereplic – DNA re-replication induction in MCF 10a cells | Potency, µM (highest dose often 46.1 µM), for the others: top-dose activity, positive = re-replication, most hits filed as activators | 2.9% of 350,000 active | MCF 10A DNA re-replication, Hoechst nuclear intensity, 48 h; further: % of control where 0% means no effect; nearly all actives have a fitted effect of over 50% in size
# KB-V1 MDR tox – kills drug-selected multidrug resistant KB-V1 cells. KB-V1 MDR cells viability, CellTiter-Glo, 72 h. Potency, µM (doses to about 46.1 µM), usual class: cytotoxic. 3.4% of 400,000 active. AID 1347076; further: on the % scale 0 is the no-effect control and ±100 the full control effect; nearly all actives have a fitted effect of over 60% in size
#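 Readout: CellTiter-Glo luminescence, 10 min after addition. Cells: KB-V1 MDR subline, 72 h at 37 degrees C with compound. Analysis: corrected, normalized data fitted to concentration-effect curves.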
# KB-3-1 cytotox – KB-3-1 parental cell cytotoxicity. KB-3-1 viability, CellTiter-Glo ATP luminescence, 72 h. Potency, µM (titrated, usually from 46.1 µM), hits mostly cytotoxic. 1.4% of 400,000 active. AID 1347075; further: on the % scale 0 is the no-effect control and ±100 the full control effect; nearly all actives have a fitted effect of over 60% in size
#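 72 h, 37 °C compound treatment of KB-3-1 parental cells; CellTiter-Glo added, 10 min, luminescence read. Data corrected against DMSO-only plates and normalized before curve fitting.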
# RORg inh – ROR gamma (mouse) transcription inhibition; P51450; Drosophila S2 Gal4-RORgamma UAS-luciferase reporter, 20 h; Potency, µM (top dose mostly 53.6 µM), for the others: at the top dose activity change, negative = inhibition, usual class: inhibitors; 5.4% of 310,000 active; AID 2551; further: on the % scale 0 is the no-effect control and ±100 the full control effect; nearly all actives have a fitted effect of over 60% in size
# Target sequence (P51450 whole entry, looked up, the tested form may be a part): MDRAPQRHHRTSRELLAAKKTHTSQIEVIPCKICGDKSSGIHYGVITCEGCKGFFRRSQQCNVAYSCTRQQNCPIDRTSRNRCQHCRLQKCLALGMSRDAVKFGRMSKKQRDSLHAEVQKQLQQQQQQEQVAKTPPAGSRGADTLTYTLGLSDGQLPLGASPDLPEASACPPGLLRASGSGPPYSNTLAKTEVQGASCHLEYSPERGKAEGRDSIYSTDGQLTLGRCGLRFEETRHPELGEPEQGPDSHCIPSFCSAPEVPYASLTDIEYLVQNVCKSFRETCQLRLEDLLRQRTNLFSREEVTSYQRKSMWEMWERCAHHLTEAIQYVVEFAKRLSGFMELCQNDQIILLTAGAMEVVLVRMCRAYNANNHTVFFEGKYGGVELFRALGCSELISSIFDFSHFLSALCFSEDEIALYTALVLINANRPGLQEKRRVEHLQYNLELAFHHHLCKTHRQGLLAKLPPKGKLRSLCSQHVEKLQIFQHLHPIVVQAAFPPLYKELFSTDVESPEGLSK
#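 Stable Schneider cell line, Gal4 DNA-binding domain fused to ROR gamma, UAS-luciferase. Cmpd 1 hr RT → CuSO4 700 uM final → 20 hr RT → luciferase reagent 10 min → luminescence.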
# Active calls of the source: *; i = inactive; ? = inconclusive; · = not tested or not shown; [ ] = dose if it differs, or a comment. The call rests on the fitted dose curve; in most records, active means well fitted curve in the direction sought with a large enough effect; inconclusive means small, poorly fitted or top-dose-only effect, or another doubt; inactive means no such curve, though single readings can be large; an effect the other way counts as inactive or inconclusive. Potency means the concentration at half of the fitted maximal effect.
SMILES,VP16 counter,SW480 rerep,MCF10A rereplic,KB-V1 MDR tox,KB-3-1 cytotox,RORg inh
Cc1cccc(C)c1NC(=O)/C(C#N)=C/c1ccsc1,?,1.5µM*,?,i,i,?
CC1CC(C)(C)NC(=S)N1CCCC(=O)N1CCN(c2ccccc2F)CC1 (stereo not given),?,0%,0%,i,i,14µM*
C/C(=N/NC(=O)c1ccc(O)cc1)c1cccc([N+](=O)[O-])c1,13µM*,-4%,3%,i,i,3.2µM*
Cc1ccc(Cl)cc1S(=O)(=O)N1CCC(C(=O)NC2CCN(Cc3ccccc3)CC2)CC1,22µM*,?,?,i,?,?
O=C(O)c1ccc(Cn2cc(/C=C\[N+](=O)[O-])c3ccccc32)o1,-4%,1%,-12%,i,i,-43%
CCOc1cc(/C=C2\COc3ccccc3C2=O)ccc1OCC(=O)N(C)C,?,15µM*,15µM*,?,i,?
CCOC(=O)OCC1OC(c2ccccc2)C=CC1OC(=O)OCC (stereo not given),8%[10 µM],·,·,·,·,2%[10 µM]
COC(=O)[C@@]1(Cc2ccc(OC)cc2)[C@H]2c3cc(C(=O)N4CCCC4)n(CCN4CNCC4=O)c3C[C@H]2CN1C(=O)c1ccccc1,-11%,·,·,·,·,22%
O=C(C[n+]1ccccc1)Nc1ccccc1C(=O)O,-8%,-4%,?,i,i,-3%
CCOC(=O)c1ccc(NC(=O)CSc2nnc3c4ccccc4n(CC)c3n2)cc1,·,·,·,i,i,·
COC(=O)Oc1ccc(/C=N/NC(=O)CSCc2ccc(Cl)cc2)cc1OC,16µM*,0%,?,i,i,-8%
CC(=O)OCCN1c2ccccc2Sc2cnccc21,·,·,·,15µM*,12µM*,·
NNC(=O)c1ccc(Cn2cccn2)o1,18%,2.3µM*,?,i,i,-36%
CN(Cc1cccc2cnccc12)C(=O)c1cc(COc2ccc(F)cc2F)on1,·,-6%,16%,?,i,·
COCCn1c(SCC(=O)Nc2ccc(F)c(Cl)c2)nc2c(oc3ccccc32)c1=O,·,·,·,i,i,·
Cc1cc(C)n(-c2nc(C)nc(N)n2)n1,-19%,-21%,0%,i,i,14µM*
CCCCC/C=C\C/C=C\C/C=C\C/C=C\CCCC(=O)O[C@@H](CO)COC(=O)CCCCCCCCCCCCCCCCC,-4%,·,·,·,·,1%
Cc1cccc2nc(CSc3nc4ccc([N+](=O)[O-])cc4[nH]3)c(Br)n12,?,17%,1%,12µM*,?,?
COc1ccc(NC(=O)Cc2ccc(Cl)c(Cl)c2)cn1,-7%,3%,0%,i,i,32%
CC1CC(C)(C)NC(=S)N1CCCC(=O)NCCc1ccc(Cl)cc1 (stereo not given),?,-3%,4%,?,i,13µM*
COc1ccc(C(=O)NC(=S)Nc2nc(-c3ccc(OC)c(Br)c3)cs2)cc1Br,-18%,-4%,2%,?,?,-28%
CC(=C/c1ccccc1)/C=N/n1c(-c2ccncc2)n[nH]c1=S,-3%,-3%,23%,i,i,?
Cc1[nH]nc(C(=O)NN=Cc2ccccc2Cl)c1N=NN(C)C,·,15µM*,16µM*,i,i,·
COc1ccccc1Nc1nc(C)cc(C)c1C(N)=O,2%,-7%,2%,i,i,7%
O=C(Nc1cccnc1)c1sc(Nc2ccccc2)nc1-c1ccccc1,-13%,13%,16µM*,15µM*,?,?
CCOc1ccc(C2c3c(oc4ccc(C)cc4c3=O)C(=O)N2CCCN2CCOCC2)cc1 (stereo not given),·,·,·,i,i,·
CC1Cn2c(nnc2C23CC4CC(CC(C4)C2)C3)S1 (stereo not given),6%,?,15µM*,i,i,-11%
CCOC(=O)Cc1ccc(NC(=O)NCc2ccc3c(c2)CCN3C(=O)CC)cc1,·,·,·,i,i,·
